PP1 counter – blocks human PP1-alpha phosphatase, a PP5 counter-screen. inhibition, % at 6.7 µM. P62136. purified PP1alpha, OMFP fluorescence. AID 2235. actives 0.9% (n = 320,000);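 active means inhibition above the mean inhibition of all tested compounds plus 3 SD, computed separately for each screening campaign, cut at about 15% in these data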
PREPL inh – inhibits the human prolyl oligopeptidase-like enzyme | AID 2751 | recombinant PREPL, fluorescence polarization activity-based probe | inhibition, % at 5.96 µM | actives 0.68% (n = 320,000); in the data active means inhibition above about 43%
PP5 inh – blocks human protein phosphatase 5 activity; P53041; purified PP5c, OMFP substrate fluorescence; inhibition, % at 6.7 µM; actives 0.18% (n = 320,000); AID 1987;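 active means inhibition above the campaign's mean inhibition across all tested compounds plus 3 SD, cut at about 9.5% in these data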
Target sequence (P53041 whole entry, looked up): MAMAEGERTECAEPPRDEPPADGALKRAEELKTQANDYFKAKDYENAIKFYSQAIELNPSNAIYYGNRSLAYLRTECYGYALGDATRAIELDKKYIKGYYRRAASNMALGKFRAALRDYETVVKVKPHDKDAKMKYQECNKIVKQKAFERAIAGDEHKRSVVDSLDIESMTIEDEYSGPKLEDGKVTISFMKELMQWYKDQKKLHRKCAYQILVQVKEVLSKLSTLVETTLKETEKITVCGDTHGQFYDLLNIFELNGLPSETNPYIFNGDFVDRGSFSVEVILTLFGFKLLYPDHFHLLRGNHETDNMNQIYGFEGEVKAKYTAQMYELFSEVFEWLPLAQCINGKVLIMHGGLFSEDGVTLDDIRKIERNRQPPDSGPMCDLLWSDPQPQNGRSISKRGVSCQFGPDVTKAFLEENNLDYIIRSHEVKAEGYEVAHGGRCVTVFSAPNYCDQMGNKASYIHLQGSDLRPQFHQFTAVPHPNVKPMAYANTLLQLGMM
NadD inh – NadD (S. aureus) enzyme inhibition; inhibition, % at 20 µM; purified NadD enzyme, colorimetric absorbance read-out; actives 0.78% (n = 360,000); in the data active means inhibition above about 26%
Rpn11 block – inhibitors of human proteasome Rpn11; O00487; AID 588493; human 26S proteasome, Ub4-pepOG fluorescence polarization; 20S core pre-blocked with epoxomicin; inhibition, % at 20 µM; actives 0.59% (n = 360,000);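 active means inhibition at 20 µM, scaled to each plate's controls, above about 33%, limit read from the data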
A number is an active result; . = inactive; / = no result given. Rows were chosen to be rich in hits. Some 2.4% of all compounds tested hit in one or more screens of this group.

SMILES	PP1 counter	PREPL inh	PP5 inh	NadD inh	Rpn11 block
CCOc1ccc(-n2c(C)cc(/C=C3/C(=N)N4C(=NC3=O)SN=C4S(C)(=O)=O)c2C)cc1	.	.	.	33	.
COc1ccc(Cl)cc1-n1c(=S)sc2c(=O)[nH]c(SCC(=O)C(C)(C)C)nc21	17	.	.	.	.
CCC(C)C1Nc2ccc(C(=O)NCCc3ccc(OC)c(OC)c3)cc2NC1=O (centres undefined)	.	.	.	.	.
COc1ccc(C)cc1-n1nnnc1SC/C(O)=C(\C#N)c1nc2ccccc2[nH]1	.	.	.	.	.
NC(=O)c1ccc(N=Nc2c(-c3ccccc3)[nH]n(-c3ccccc3)c2=O)cc1	.	.	.	/	/
O=C1NC[C@H](Cc2ccccc2)N(C[C@@H]2CCCN2C[C@H](Cc2ccc(O)cc2)N2C[C@H](Cc3ccc(O)cc3)N(CCc3ccccc3)C(=O)C2=O)C1=O	/	/	/	.	/
CC(=O)N1CCN(c2ccc(NCc3cccs3)cc2)CC1	.	.	.	.	.
CC(C)CN=c1cc(-c2ccccc2)oc2ccc(Cl)cc12	17	.	.	.	.
Cc1ccc2cc3c(N)[nH]nc3nc2c1	.	.	.	.	.
COc1cc(C2Nc3cccc4cccc(c34)N2)cc(OC)c1OC(C)=O	.	.	.	43	.
CCOc1cc(/C=C2/C(=O)N(c3ccccc3)N=C2C)ccc1OC(=O)c1ccco1	.	46	.	.	.
Cc1ccc(CNc2ccc(N3CCOCC3)cc2)s1	.	.	.	.	.
C#CCn1c(=NC(=O)CN2C(=O)CCC2=O)sc2cc(S(N)(=O)=O)ccc21	.	.	.	.	.
CCOC(=O)c1cc(-c2ccc(OC)cc2)nn1-c1ccccc1C(=O)O	17	.	.	.	.
CCOC(=O)N/N=C/c1cc(OC)c(O)c(OC)c1	.	.	.	.	.
CCCCn1c(NC(=O)c2ccc(F)cc2)c(C#N)c2nc3ccccc3nc21	.	.	14	/	/
Cc1cc(C=C2C(=O)c3ccccc3C2=O)c(C)n1-c1cccc(C(=O)O)c1	.	.	.	.	.
Cc1ccc(CN2C(=O)N/C(=C\c3ccc(-c4ccc(C(=O)O)cc4C)o3)C2=O)cc1	.	78	.	.	.
CC(C)(C)OC(=O)NCCCC[C@H](NC(=O)c1[nH]cnc1C(=O)Nc1ccc(CNC(=O)OC(C)(C)C)cc1)C(=O)OC(C)(C)C	17	.	.	/	/
COc1cccc(C(=O)Nc2ccc3c(c2)C(=O)c2ccccc2C3=O)c1	33	.	.	.	.
COc1ccc(NC(=O)/C(N=Nc2ccc(Cl)c(S(=O)(=O)Nc3ccc(Cl)cc3)c2)=C(\C)O)cc1	/	.	/	31	.
CCCNC(=O)c1ccc(N2CCC3(CC2)CC(c2cccc(Br)c2)=NO3)c(NC(=O)c2ccccc2)c1	16	.	.	.	.
O=C(CC1OC(=O)c2ccccc21)Nc1ccccc1N1CCOCC1 (centres undefined)	.	.	.	.	.
CCCC(=O)N1CCN(c2ccc(NC(=O)c3sc4ccccc4c3Cl)cc2)CC1	16	.	.	.	.
N/C(=N\N=C/c1ccc(F)cc1)N/N=C\c1ccc(F)cc1	16	.	.	.	.
SMILES	PP1 counter	PREPL inh	PP5 inh	NadD inh	Rpn11 block
CN(C)CCCN(C(=O)c1ccc(S(=O)(=O)N2CCc3ccccc32)cc1)c1nc2ccc(F)cc2s1	.	.	.	.	.
Cc1c(C(=O)OCC(=O)NCC2CCCO2)cccc1[N+](=O)[O-] (centres undefined)	.	.	.	.	.
COc1cc(S(=O)(=O)N2CCOCC2)ccc1NC(=O)COC(=O)CC12CC3CC(CC(C3)C1)C2	.	.	.	.	.
COc1ccc(C)cc1Nc1n[n+](C)c(-c2c3ccccc3cc3ccccc23)s1	.	.	.	.	.
CCCOc1ccc(CN(CCC#N)C(=S)NC(=O)c2ccccc2)cc1	.	.	.	.	.
Cc1ccc2nsnc2c1NC(=O)c1ccc(-c2cc(Cl)ccc2Cl)o1	25	.	.	.	.
Fc1ccc(N2N=C(c3cccs3)CC2c2ccccc2)cc1 (centres undefined)	.	.	.	.	63
CC(=O)c1cccc(NS(=O)(=O)c2ccc3c(c2)oc(=O)n3C)c1	.	.	.	.	.
O=S(=O)(Nc1nc(-c2sccc2Cl)cs1)c1cc(Cl)ccc1Cl	19	.	.	.	.
CCOC(=O)c1c(SCCN2CCCCC2)n(-c2ccccc2)c(=S)n(-c2ccccc2)c1=O	/	/	/	.	.
CC1(C)Cc2c(C#N)c(N)n(-c3ccccc3)c(=S)c2CO1	.	.	.	.	.
CCc1ccc([C@@H]2CC=C(C(=O)O)[C@H](c3cccc(Cl)c3)N2S(=O)(=O)c2ccc(C)cc2)cc1	16	.	.	.	.
Cc1nc2cc(-c3ccc(Cl)cc3)nn2c(NCCN(C)C)c1C	.	.	.	.	.
Cc1ccc2[nH]c(O)c(N=NC(=O)c3ccc(NS(=O)(=O)c4cccs4)cc3)c2c1	.	.	.	43	.
COc1cccc(-c2ccc(CN3C(C(C)C)C(=O)N(Cc4cn(CCC5OCCO5)nn4)CCS3(=O)=O)cc2)c1OC (centres undefined)	/	/	/	.	.
CCCC[C@H](CN[C@@H](CNC)[C@H](C)CC)NCCC12CCC(CC1)C2	.	.	.	.	.
COC(=O)c1c(NC(=O)COC(=O)[C@@H](NS(=O)(=O)c2cccc(Cl)c2)C(C)C)sc2c1CCC2	15	.	.	.	.
Cc1ncc(CO)c(CNc2ccc(-c3nc4ccccc4[nH]3)cc2)c1O	/	/	/	.	.
CCOC(=O)C1=C(C)N=c2s/c(=C/c3ccc(OCC(=O)O)cc3)c(=O)n2C1c1ccc(F)cc1 (centres undefined)	.	.	.	.	.
CCOC(=O)C1=CN(Cc2ccco2)S(=O)(=O)N(C)C1CC (centres undefined)	/	/	/	.	.
Cc1ccc(NC(=O)c2ccc(C(C)(C)C)cc2)cc1-n1cnnn1	.	.	.	.	.
CC(=O)Nc1ccc(NC(=O)c2ccc(-c3ccc([N+](=O)[O-])cc3)o2)cc1	16	.	.	.	.
COC(=O)c1ccc(C2C(C(=O)c3cc4ccccc4o3)=C(O)C(=O)N2c2cc(C)on2)cc1 (centres undefined)	27	.	.	.	.
COC(=O)c1ccc(C2Nc3ccc(/C(C)=N/NC(=O)C(OC)c4ccccc4)cc3C3C=CCC32)cc1 (centres undefined)	21	.	.	.	.
Cc1ccc(-c2cc(C(=O)NC3=NCCS3)c3cc(Br)ccc3n2)o1	19	.	.	/	/
SMILES	PP1 counter	PREPL inh	PP5 inh	NadD inh	Rpn11 block
CC(/C=C1\SC(=S)N(CCC(=O)Nc2ccc(O)cc2)C1=O)=C\c1ccccc1	15	.	.	.	.
Cn1c(=O)c2c(SCC(=O)N3CCCC3)nc(CC(C)(C)C)nc2n(C)c1=O	.	.	.	.	.
COc1cccc(Cn2cnc3c(NS(=O)(=O)c4cccc(Cl)c4Cl)c(C)c(C)cc32)c1	.	.	.	30	.
COc1ccc(-c2csc(C(NC(C)=O)c3ccccc3)n2)cn1 (centres undefined)	/	/	/	.	.
O=C1C=CC(=O)c2c(O)c(N3CCN(CCO)CC3)c(Cl)c(O)c21	/	/	/	50	.
COc1ccc(-c2nc3ccc(C)cn3c2NCc2ccccc2)cc1SC1CCCCC1	17	.	.	.	.
CC(=O)c1ccc(NC(=O)CN2C(=O)/C(=C/C(C)=C/c3ccccc3)SC2=S)cc1	/	/	/	31	.
COc1cc(/C=C2/C(=O)NN(c3cccc(C)c3)C2=O)cc([N+](=O)[O-])c1O	.	.	.	.	.
CCCCC1=CC2=C(c3ccco3)C(=O)C(C)(OC(=O)c3ccc(OC)cc3)C(=O)C2=CN1c1ccc(OC)cc1 (centres undefined)	16	.	.	.	.

Screens (PubChem)
